# Source: PubChem
# PriA SSB inh = inhibitors of Klebsiella pneumoniae PriA binding to SSB C-terminal tail, primary screen, biochemical, AlphaScreen | AlphaScreen SSBct-PriA binding, biotinylated peptide | inhibition, % at 33 µM | actives 0.6% (n = 430,000) | AID 1272365, 2023; in the data active = inhibition mostly above about 37%, no sharp cut-off; inactive = mostly below about 20%
# BJeLR lethal = MLPCN primary cell-based screen for lethality selective to Ras in HRASV12 cells. BJeLR (HRASV12) viability, CellTiter-Glo ATP luminescence, 48 h. inhibition, % (no concentration beside the values). actives 0.17% (n = 300,000); in the data active = inhibition above about 50%
# PrP 5UTR inh = inhibition of PrP 5' UTR reporter expression; cell-based PrP 5' UTR mRNA reporter, plate reader; inhibition, % (no concentration beside the values); actives 0.35% (n = 340,000); in the data active = inhibition above about 52%
# PfHsp40 yeast = rescue of yeast from PfHsp40 toxicity, primary screen, S. cerevisiae, ATP luminescence. S. cerevisiae expressing PfHsp40, growth rescue. growth rescue, % at 12.5 µM. actives 0.68% (n = 340,000). AID 504582, 2011; in the data active = growth rescue above about 28%, passing the limit was not always enough;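 note: yeast W303a lacking pdr1 and pdr3 grown in galactose medium; growth measured after three days at 30 °C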
# RecA intein inh = Mtb RecA intein splicing inhibitors, primary screen, biochemical, fluorescence, HTS | AID 2221, 2009 | inhibition, % (test concentration not listed) | Protein RecA (Mycobacterium tuberculosis (strain ATCC 25618 / H37Rv)), P9WHJ3 | cell-free RecA intein splicing | actives 0.75% (n = 290,000); in the data active = inhibition above about 30%
# Target sequence (P9WHJ3 whole entry, looked up): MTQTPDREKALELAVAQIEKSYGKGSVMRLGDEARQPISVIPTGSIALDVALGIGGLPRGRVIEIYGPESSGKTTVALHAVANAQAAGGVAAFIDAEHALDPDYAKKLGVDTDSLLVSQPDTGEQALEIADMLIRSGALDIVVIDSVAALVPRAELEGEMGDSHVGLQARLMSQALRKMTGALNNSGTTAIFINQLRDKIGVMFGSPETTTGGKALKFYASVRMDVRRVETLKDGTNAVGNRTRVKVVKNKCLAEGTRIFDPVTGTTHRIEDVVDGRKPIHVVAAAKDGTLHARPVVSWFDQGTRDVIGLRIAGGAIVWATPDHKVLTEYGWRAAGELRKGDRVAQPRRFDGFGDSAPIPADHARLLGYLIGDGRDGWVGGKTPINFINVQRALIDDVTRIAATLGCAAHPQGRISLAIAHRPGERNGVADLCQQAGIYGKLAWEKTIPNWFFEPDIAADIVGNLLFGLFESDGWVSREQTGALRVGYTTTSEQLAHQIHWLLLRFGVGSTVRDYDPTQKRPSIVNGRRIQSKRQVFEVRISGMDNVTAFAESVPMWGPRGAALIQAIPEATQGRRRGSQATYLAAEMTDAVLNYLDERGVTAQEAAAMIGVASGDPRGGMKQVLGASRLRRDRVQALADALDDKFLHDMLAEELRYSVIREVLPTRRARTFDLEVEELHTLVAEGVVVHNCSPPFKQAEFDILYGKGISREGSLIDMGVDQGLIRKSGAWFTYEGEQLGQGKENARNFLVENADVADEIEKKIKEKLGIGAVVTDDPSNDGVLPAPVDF
# PrPC TRFRET = inhibitors of human cell surface prion protein PrPC, primary screen, cell-based, TR-FRET. Major prion protein (Homo sapiens), P04156. TR-FRET read-out. inhibition, % at 13.8 µM. actives 0.43% (n = 370,000). AID 720596, 2013; in the data active = inhibition above about 24%
# Hits are given with their value; – = inactive; · = not tested or not shown; ! = not active in a repeat. A selection: hits, their analogues and other compounds. The true share with any hit is near 1.9%.
SMILES,PriA SSB inh,BJeLR lethal,PrP 5UTR inh,PfHsp40 yeast,RecA intein inh,PrPC TRFRET
Cc1ccc2cc(CN(Cc3ccco3)C(=O)c3cccs3)c(=O)[nH]c2c1,–,–,–,42.2,–,–
Cc1nnc(N/N=C/c2cccc(OCc3ccc(Cl)c(Cl)c3)c2)n1N,·,–,–,38,74,–
O=C(Nc1nc(-c2ccccn2)cs1)c1sccc1C1CC1,114,·,·,·,·,·
Oc1ccccc1-[n+]1c(-c2ccccc2)cc(-c2ccccc2)c(O)c1-c1ccccc1,–,–,–,42.2,–,–
Cc1ccc(-c2cc(-c3cccc(F)c3)n[nH]2)c(O)c1,–,–,–,65.6,–,–
c1ccc(-c2ccc(SCc3cccnc3)nn2)nc1,76,–,–,259,–,–
Nc1nc(SCC(=O)Nc2ccc(Cl)cc2)ncc1S(=O)(=O)c1cccs1,–,·,·,·,·,·
C=C(C)Cn1c(COc2ccc(Cl)cc2Cl)nc2ccccc21,–,·,·,·,·,·
Cc1ccc(C)c(NC(=S)/C(=C(\[O-])c2ccc(OC(F)F)cc2)[n+]2ccccc2)c1,·,–,–,–,32.6,–
COC(=O)C1CCN(C2=C(NS(=O)(=O)c3ccc(Cl)cc3)C(=O)c3ccccc3C2=O)CC1,73,–,–,–,–,–
O=C(O)CN1C(=O)/C(=C\c2cc(Br)ccc2OCc2ccccc2Cl)SC1=S,–,–,–,–,–,–
CC(=O)c1ccc(NN=C(C(N)=O)C2=NC(C)(C)Cc3ccccc32)cc1,50,·,·,·,·,·
Oc1ccc(Br)cc1-c1nc2cnccn2c1NC1CCCC1,–,–,–,–,·,–
Cn1cccc1Cc1nnc(SCC(=O)Nc2ccc3c(c2)OCCO3)n1-c1ccc(F)cc1,–,–,–,–,–,–
CCCNC(=O)c1cc2c3ccccc3n(C)c2s1,–,–,–,–,–,–
COCCNC(=S)N/N=C(\C)CCc1ccc2c(c1)OCO2,·,–,–,34.8,–,–
Cc1ccc(/C=C2\SC(N3CCCC3)=NC2=O)cc1,·,–,·,·,–,–
CS(=O)(=O)NCCNc1ccc(-n2cccc2)nn1,–,·,·,·,·,·
CCc1ccc(Nc2n[n+](-c3ccccc3)c(-c3ccc(SC)cc3)s2)cc1,66.2,–,–,–,–,–
CCN(CC)S(=O)(=O)c1ccc(Cl)c(C(=O)Nc2ccc(Cl)cc2[N+](=O)[O-])c1,43,–,–,–,–,–
Nc1ccc(S(N)(=O)=O)cn1,–,·,·,·,·,·
Cc1cccc(N2CCN(C(=O)c3ccc4c(c3)NC(=O)C(CSCc3ccc(F)cc3)N4)CC2C)c1 (stereo not drawn),·,–,·,·,32.5,·
c1cnc2c(SSc3cccc4cccnc34)cccc2c1,–,·,·,·,·,·
CC(C)(C)c1ccccc1NC(=O)Nc1nc(C(N)c2ccccc2)cs1 (stereo not drawn),·,·,·,·,·,–
CCCCC1=CC2=C(c3ccco3)C(=O)C(C)(OC(=O)c3ccc(OC)cc3)C(=O)C2=CN1Cc1ccccc1 (stereo not drawn),–,–,–,–,–,31
SMILES,PriA SSB inh,BJeLR lethal,PrP 5UTR inh,PfHsp40 yeast,RecA intein inh,PrPC TRFRET
Cc1ccc(C(=O)Nc2nc(-c3ccccn3)cs2)cc1NC(=O)c1ccco1,–,·,·,·,·,·
O=C(NCc1cc(-c2cc3ccccc3o2)on1)c1nc2ccccc2s1,–,·,·,·,·,·
CCN(CC)CCN(C(=O)c1ccc2ncsc2c1)c1nc2c(OC)ccc(C)c2s1,–,·,·,·,·,·
Cn1cccc1Cc1nnc(SCC(=O)Nc2ccc3c(c2)OCCO3)n1-c1ccc(Cl)cc1,80,·,·,·,·,·
O=c1cc(CSc2ccc(Cl)cc2)nc(-c2ccccn2)[nH]1,–,–,–,325,–,–
Cc1ccc(C(=O)CC(=O)c2ccc(C(C)(C)C)cc2)cc1,–,–,–,36.3,·,–
COc1cccc(NC(=O)CN2CCN(CC(=O)Nc3ccc(F)cc3)CC2)c1,–,–,·,–,–,–
Cc1ccc(OCC(=O)N2C3CCC2CC(S(=O)(=O)c2ccccc2)C3)cc1 (stereo not drawn),79,·,·,·,·,·
COc1ccc(CNC(=O)N2CCC(Oc3ccc(C(F)(F)F)cn3)CC2)cc1OC,–,·,·,·,·,·
c1ccc(C2=NNC(c3ccccn3)=NN2)nc1,82.0!,–,–,–,–,–
COc1cc2c(cc1OC)CN1CCc3cc(OC)c(OC)cc3C1C2 (stereo not drawn),·,·,·,·,·,–
Cn1ccnc1SCC1CCN(S(=O)(=O)c2ccc(C(F)(F)F)cc2)CC1,–,·,·,·,·,·
O=C(NCCC(O)c1ccc2c(c1)OCO2)c1ccc(Cl)s1 (stereo not drawn),37,·,·,·,·,·
CCOC(=O)N1CCN(C(=O)C2CCN(C(=O)c3ccccc3C)CC2)CC1,–,·,–,703.5,·,–
CC(C)(C)C(=O)NC(Nc1cccc2cccnc12)C(Cl)(Cl)Cl (stereo not drawn),87,–,–,–,–,–
O=C(N/N=C/c1c(O)n(-c2ccc(Cl)cn2)c(=O)c2ccccc12)c1ccncc1,·,–,–,29,–,–
Cc1ccc(NC(=O)C2Cc3ccccc3C(=O)O2)c([N+](=O)[O-])c1 (stereo not drawn),–,·,·,·,·,·
OCc1ccnc2c(O)cccc12,87,–,–,–,–,–
C/C(CC(=O)Nc1cc(C)ccn1)=N\NC(=O)c1ccc(C)cc1,·,–,–,–,62,–
COc1ccc(S(=O)(=O)NCCCc2ccc(N(C)C)cc2)cc1F,–,·,·,·,·,·
CN1CCCc2cc(CCNC(=O)Cc3cccs3)ccc21,–,·,·,·,·,·
Cc1ccc(S(=O)(=O)Nc2ccccc2NS(=O)(=O)c2ccc(C)cc2)cc1,·,·,·,·,·,–
COc1ccc(CCNC(=O)CSc2ccc(-c3ccccc3)nn2)cc1OC,–,–,–,–,–,–
O=C(N/N=C/c1ccccc1O)c1cccc2ccccc12,·,–,–,32,–,–
O=C(Nc1ccc(Cl)cc1)c1cc(Br)ccc1OCC(=O)N1CCOCC1,44,–,–,–,–,–
SMILES,PriA SSB inh,BJeLR lethal,PrP 5UTR inh,PfHsp40 yeast,RecA intein inh,PrPC TRFRET
c1ccc(CSC2=NNC(c3ccccn3)S2)cc1 (stereo not drawn),–,–,–,93,–,–
CC1=NN(Cc2cc(C(C)(C)C)c(O)c(C(C)(C)C)c2)C(=O)C1,–,–,–,–,–,–
COc1cc(/C=C(\C#N)C(=O)Nc2ccc3c(c2)OCCO3)ccc1O,–,–,–,–,31.7,–
O=C(N/N=C/c1cccs1)c1cc(-c2ccncc2)nc2ccccc12,·,56,–,–,–,–
CC(C)[C@H]1C(=O)N2CCC[C@H]2[C@]2(O)O[C@](NC(=O)[C@@H]3C=C4c5cccc6[nH]cc(c56)C[C@H]4N(C)C3)(C(C)C)C(=O)N12,–,·,–,–,35,·
CN(C)c1ccc(C=Nc2nnc(NC(=O)c3ccccc3Br)s2)cc1,–,·,·,·,·,·
CCOc1ccc(-c2cc(C(=O)NN=C(C)c3cccnc3)c3ccccc3n2)cc1,–,·,·,·,·,·
O=C(CCN1C(=O)/C(=C/c2ccccc2)SC1=S)NCCCN1CCOCC1,–,–,–,–,·,–
O=C(Cn1cnc(-c2ccc(Cl)cc2)cc1=O)NC1CC1,–,·,·,·,·,·
CCCc1[nH]nc2c1C(C1CCCCC1)C(C#N)=C(N)O2 (stereo not drawn),–,–,–,–,–,–
